Among all 140,000 compounds or so, about 220 (0.16%) were called active. The list comes from a sample in which actives are over-represented; it also holds similar structures and randomly drawn compounds. A number with no mark means an inactive call. Cut-off read from the data, not from the text of the source: active = inhibition above about 50%; inactive = the rest.
Test system: YopH tyrosine phosphatase [Yersinia enterocolitica]
Assay: YopH tyrosine phosphatase inhibitors, primary screen, biochemical, fluorescence Ex485/Em525 (AID 898)
Settings: active compounds read high, concentration not given here

| Compound | inhibition |
| --- | --- |
| NNc1nc2c(Cl)cccc2s1 | -22% |
| Cc1ccc(S(=O)(=O)N(NC2=NS(=O)(=O)c3ccccc32)C(=O)c2ccccc2)cc1 | -28.4% |
| COC(=O)NNC(=O)C1CCC(C)CC1 (centres undefined) | -19.5% |
| Cc1ccc(C(=O)COC(=O)CCCC(=O)NC2CCCCC2)cc1[N+](=O)[O-] | -26.3% |
| Clc1ccc(C2=CSC3=Nc4cccc5cccc(c45)N23)cc1 | 76.1% (active) |
| CCOc1ccc(Oc2nc(C)cc(OC)n2)nn1 | -16% |
| C[n+]1ccccc1C1CCCC/C1=N\Nc1ccc([N+](=O)[O-])cc1[N+](=O)[O-] (centres undefined) | 3.63% |
| O=C(NC(=S)Nc1cc(C(F)(F)F)ccc1N1CCOCC1)c1ccc(-c2cccc(Cl)c2)o1 | -11.4% |
| Cc1cc(SCC(=O)NCCN2C(=O)CSC2=O)nc2ccccc12 | -4.76% |
| O=C(Nc1nnc(SCc2ccccc2Cl)s1)c1cccc([N+](=O)[O-])c1 | -19.7% |
| N#Cc1c(-c2ccc(F)cc2)cc(C2CC2)nc1SCC(=O)c1cccs1 | -21.7% |
| Cc1ccc(NC(=O)Cn2cccc2C2=NC(c3ccccc3)CO2)c(C)c1 (centres undefined) | -4.93% |
| COc1ccc(C(CC(=O)c2ccccc2)S(=O)(=O)c2ccccc2)cc1 (centres undefined) | -12.2% |
| O=C(OCC1O[C@@H](OC(=O)c2cc(O)c(O)c(O)c2)[C@@H](OC(=O)c2cc(O)c(O)c(O)c2)[C@@H](OC(=O)c2cc(O)c(O)c(O)c2)[C@@H]1OC(=O)c1cc(O)c(O)c(O)c1)c1cc(O)c(O)c(O)c1 (some centres undefined) | 71.9% (active) |
| CCCCOC(=O)c1ccc(NC(c2ccc(C)cc2)P(=O)(OC)OC)cc1 (centres undefined) | -6.33% |
| COc1ccc(C)cc1NC(=O)C(OC(=O)c1cccc(S(=O)(=O)N(C)c2ccccc2)c1)c1ccccc1 (centres undefined) | -35.9% |
| CN(C)CCNC(=O)Cc1ccc([N+](=O)[O-])cc1 | -24.9% |
| C=CCn1c(SCC(N)=O)nnc1-c1cc2c(s1)CCC(CC)C2 (centres undefined) | -11% |
| Cn1cnc(C(F)(F)F)c1-c1ccc([N+](=O)[O-])cc1 | -26.6% |
| COc1ccccc1N1N=C(c2cccs2)CC1c1ccccc1 (centres undefined) | -12.8% |
| CC(C)c1nccn1S(=O)(=O)c1cc([N+](=O)[O-])ccc1Cl | -25.1% |
| CCCCCOc1ccc(/C=C/C(=O)NCCc2nc3ccccc3[nH]2)cc1OC | -36.7% |
| O=S(=O)(ON(c1ccccc1)S(=O)(=O)c1ccccc1)c1ccccc1 | -36.9% |
| Cc1nc2ccccc2n1CC(=O)N/N=C/c1cccs1 | -17.2% |
